Data as given in PubChem BioAssay (NCI).
The panel holds about 79,000 compounds, 15% with a hit somewhere; the sample as a whole holds those more often. No stated cut-off is given here; in the data, active means growth inhibition above about 70%; inactive means the rest.

Columns and labels:
[1] = NCI Yeast Anticancer Drug Screen. Data for the rad50 strain (AID 155);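 further: 0% = growth of vehicle-only cultures of the same strain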; settings: S. cerevisiae rad50 strain growth inhibition; at 50.0 µM; stronger effect = higher value
Method in brief: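 Compounds were tested on a yeast strain with an engineered DNA damage repair alteration; the reported value is growth inhibition normalised to vehicle treatment.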

[2] = NCI Yeast Anticancer Drug Screen. Data for the mec2-1 strain (AID 157); settings: S. cerevisiae mec2-1 strain, at 50.0 µM, stronger effect = higher value
Method in brief: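 Cells of the genetically defined mec2-1 yeast strain are incubated with test compound. Inhibition of growth is calculated against vehicle-treated controls.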

[3] = NCI Yeast Anticancer Drug Screen. Data for the sgs1 mgt1 strain (AID 161);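 further: 0% = growth of cultures given vehicle only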; settings: S. cerevisiae sgs1 mgt1 strain, at 50.0 µM, stronger effect = higher value
Method in brief: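 Genetically altered yeast, compound exposure, growth inhibition relative to vehicle.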

[4] = NCI Yeast Anticancer Drug Screen. Data for the cln2 rad14 strain (AID 165);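 further: 0% = growth equal to vehicle treated cultures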; settings: S. cerevisiae cln2 rad14 strain, at 50.0 µM, stronger effect = higher value
Method in brief: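 The screen exposed genetically defined yeast (cln2 rad14) to test compounds and scored growth inhibition relative to vehicle-treated controls.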

[5] = NCI Yeast Anticancer Drug Screen. Data for the bub3 strain (AID 167); settings: S. cerevisiae bub3 mutant strain, at 50.0 µM, stronger effect = higher value
Method in brief: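 Growth of a checkpoint-deficient yeast mutant is measured after compound exposure. Values represent inhibition relative to vehicle.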

[6] = NCI Yeast Anticancer Drug Screen. Data for the mlh1 rad18 strain (AID 175); settings: S. cerevisiae mlh1 rad18 strain growth inhibition; at 50.0 µM; stronger effect = higher value
Method in brief: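 Compound-treated yeast growth, normalised to vehicle controls. Strain bears defined DNA repair mutations.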

Measured: growth inhibition

O=C(Nc1cccc([N+](=O)[O-])c1)c1ccc(Cl)cc1
inactive: [1] -5.95% | [2] -10.8% | [3] 8% | [4] -49.5% | [5] -9.5% | [6] -3.95%

O=C(Cc1ccccc1)NN1C(=O)/C(=C\c2ccccc2O)SC1=Nc1ccccc1
inactive: [1] 1.15% | [2] -6.3% | [3] 31.4% | [4] 13.5% | [5] -6.95% | [6] 7.25%

CCCNC(=O)Nc1ccc(OC)cc1Cl
inactive: [1] -12.1% | [2] -9.45% | [3] -1.65% | [4] -59.3% | [5] -6.3% | [6] -15.6%

CNC(=O)N(C)COC
inactive: [1] -2.65% | [2] -10.9% | [3] 2.55% | [4] -0.7% | [5] -40.8% | [6] -5.1%

O=C(O)C12CCCCC1CCCC2 (stereo unspecified)
inactive: [1] 11.4% | [2] 31.2% | [3] -6.25% | [4] 26.1% | [5] -0.75% | [6] 10.7%

Cc1cccc(NC(=O)OCCOC(=O)Nc2cccc(C)n2)n1
inactive: [1] -15.1% | [2] -11.6% | [3] -19.4% | [4] -9.25% | [5] -11.1% | [6] -1.15%

COc1cccc(S(=O)(=O)c2c(C)cc(C)cc2C)c1
inactive: [1] -12.7% | [2] -12.6% | [3] -12.8% | [4] -42% | [5] 1.1% | [6] -12.8%

C=C1C(=O)O[C@H]2C1[C@H](OC(=O)/C(C)=C\COC(C)=O)C[C@]1(CO1)[C@@H]1[C@H](O)[C@H]3O[C@@]3(C)[C@@H]12 (stereo partly specified)
inactive: [1] -5.95% | [2] -26.4% | [3] -13% | [4] -1% | [5] -52% | [6] -2.05%

O=C(O)CSC(CC(=O)O)C(=O)O (stereo unspecified)
inactive: [1] 10.3% | [2] -9.4% | [3] 17.7% | [4] 8.85% | [5] 21.6% | [6] 4.25%

CCOC(=O)C(=O)Nc1ccccc1OCC
inactive: [1] 3.3% | [2] 11.2% | [3] -11.2% | [4] -27.7% | [5] 0.9% | [6] 4.2%

Cc1nc2ccccc2c(=O)n1/N=C\c1ccc2c(c1)CCC2
inactive: [1] -1.7% | [2] -5.5% | [3] 15.8% | [4] 18.2% | [5] 23% | [6] 29.1%

CN1CC(=O)N2CCCCC2C(c2ccccc2)C1 (stereo unspecified)
inactive: [1] -4.85% | [2] 2.85% | [3] -0.25% | [4] -34.7% | [5] -9.35% | [6] -1.25%

COc1cccc(CCNc2ccncc2N)c1
inactive: [1] -22% | [2] -23.7% | [3] -24.6% | [4] -52.2% | [5] -29.1% | [6] 12.9%

CCN(CC)CCOC(=O)c1ccc(NC(=O)Nc2ccccc2[N+](=O)[O-])cc1
inactive: [1] 19.4% | [2] 5.5% | [3] 19.1% | [4] 16.6% | [5] 15.6% | [6] 14.8%

NC(CCCCNC(=O)OCc1ccccc1)C(=O)OCc1ccccc1 (stereo unspecified)
inactive: [1] -15.2% | [2] -20.4% | [3] -9.7% | [4] 15.6% | [5] -0.75% | [6] -18.5%

Cc1cccc(NC(=O)Nc2ccccc2Cl)c1C
inactive: [1] 11.2% | [2] 5.15% | [3] 0.65% | [4] -3.65% | [5] -2.3% | [6] -9.45%

CC(C(=O)O)C(=O)NNc1ccccc1 (stereo unspecified)
inactive: [1] 7.8% | [2] -17.9% | [3] -6.7% | [4] 8.4% | [5] -2.1% | [6] -16.4%

COC(=O)c1ccc2c(c1)CC1(C2)Cc2cc3c(cc2C1=O)CCC3 (stereo unspecified)
inactive: [1] -3.35% | [2] -37.8% | [3] -0.5% | [4] -3.15% | [5] 14.3% | [6] -5.3%

CC1(CO)C(O)CCC2(C)C1C(O)CC1CC3CC12CCC3(O)CO (stereo unspecified)
inactive: [1] -12.8% | [2] -17.9% | [3] 1.3% | [4] -0.8% | [5] -21.1% | [6] -22.1%

COc1cc(OC)cc(C2OC3=C(Nc4ccccc4N3)C2=O)c1 (stereo unspecified)
inactive: [1] 12.8% | [2] 16.1% | [3] 23.2% | [4] 19.4% | [5] 19.4% | [6] 28.1%

CCCCCCCCCCCCCCCc1cc(OC)ccc1S(=O)(=O)O
inactive: [1] 22.6% | [2] 5.8% | [3] 15.9% | [4] 30.9% | [5] 3.1% | [6] 15.6%

O=C(O)C1C2C3CCC(C3)C12 (stereo unspecified)
inactive: [1] 2.7% | [2] 16.4% | [3] 8.2% | [4] 34.6% | [5] -4.9% | [6] 1.95%

O=C(NC12CC3CC(CC(C3)C1)C2)C(O)C(O)C(O)C(O)CO (stereo unspecified)
inactive: [1] -16.6% | [2] -1.75% | [3] 20.1% | [4] 0.9% | [5] 5.6% | [6] 2.65%

O=S(=O)(O)O.[NH-]CC1(C[NH-])CCCCC1.[Pt+2]
inactive: [1] -13% | [2] 17.9% | [3] -3.15% | [4] -0.7% | [5] -28.6% | [6] -46.4%

O=c1c2c(oc3cc(OCC4CO4)ccc13)CCC2 (stereo unspecified)
inactive: [1] -0.4% | [2] -7.7% | [3] -28.2% | [4] -24.9% | [5] -9.05% | [6] -21.4%

CCCCCCCCCOCC(COP(=O)([O-])OCC[N+](C)(C)C)OC (stereo unspecified)
inactive: [1] 10.2% | [2] 13.3% | [3] 1.4% | [4] -22.4% | [5] -7.75% | [6] 17.5%

O=C(CCCn1ccnc1[N+](=O)[O-])NCCn1cncc1[N+](=O)[O-]
inactive: [1] 0.65% | [2] -8.2% | [3] 5.9% | [4] 7.6% | [5] 0.25% | [6] -9.9%

CC(C)OC(=O)Nc1ccc(F)c(F)c1
inactive: [1] 24.9% | [2] -16.8% | [3] 2.6% | [4] -2.8% | [5] 6.85% | [6] 20.1%

COC(=O)CC(=O)C[P+](c1ccccc1)(c1ccccc1)c1ccccc1
inactive: [1] 6.5% | [2] -19.1% | [3] 14.8% | [4] 18.4% | [5] -18.1% | [6] 5.4%

O=[N+]([O-])c1ccccc1C1SCc2nc3ccccc3n21 (stereo unspecified)
inactive: [1] 25.2% | [2] 10.2% | [3] 31.8% | [4] 30.5% | [5] 44.5% | [6] 12.3%

Cc1ncc2c(n1)CCC1=C2OS(=O)(=O)CC1N(C)C (stereo unspecified)
inactive: [1] -24.1% | [2] -0.45% | [3] -3.3% | [4] 1.6% | [5] -10.1% | [6] -22.4%

O=C(Cc1ccccc1)NN1C(=O)/C(=C\c2ccc(O)cc2)SC1=Nc1ccccc1
inactive: [1] 5.5% | [2] -1.05% | [3] 28.9% | [4] 4.4% | [5] -9.75% | [6] 19.9%

O=C1CC(c2ccc(Cl)cc2)C(=O)O1 (stereo unspecified)
inactive: [1] -10.5% | [2] 12% | [3] 1.6% | [4] 3.2% | [5] -23.4% | [6] -15.1%

c1ccc(-c2sc(-c3ccccc3)c3c2C2CCC3C2)cc1
inactive: [1] -12.4% | [2] 6.05% | [3] 14% | [4] 29% | [5] 40.6% | [6] -0.05%

Cc1[nH]nc(-c2ccon2)c1N
inactive: [1] -4.45% | [2] -3.3% | [3] -27.4% | [4] -20.5% | [5] 13.2% | [6] -6.6%

Cc1ncc(N)nc1C
inactive: [1] -5.25% | [2] -15.8% | [3] -26.5% | [4] -35.5% | [5] -22.6% | [6] -43%

N#Cc1c(CC(=O)O)cc(=O)n2c1[nH]c1ccccc12
inactive: [1] -13.9% | [2] -12.9% | [3] -1.9% | [4] 13.4% | [5] -11.9% | [6] -10.3%

CCCC(=O)Nc1ccc(OC)cc1
inactive: [1] 16.8% | [2] 11.2% | [3] 9.55% | [4] -43.2% | [5] -1.85% | [6] 1.9%

CCC1=C(C)/C(=C/c2[nH]c(C)cc2C)N=C1C
inactive: [1] 5.5% | [2] 0.95% | [3] 3.65% | [4] -54.6% | [5] 0.25% | [6] 12.2%

C=C(C)C(=O)Nc1ccc(-n2[nH]c(C)c(N=Nc3ccc(N(C)C)cc3)c2=O)cc1
inactive: [1] 6.95% | [2] -5.5% | [3] -14.6% | [4] -36% | [5] -2.55% | [6] 1.85%

CC(C)NP(=O)(OC1CC(C)(C)N(O)C(C)(C)C1)OC1CC(C)(C)N(O)C(C)(C)C1
inactive: [1] 26.1% | [2] 18.6% | [3] 13.4% | [4] -16.3% | [5] 2% | [6] 5.65%
